Results: PubChem BioAssay (Tox21)
“And” between values parts separate entries of the source, which are not always exact repeats. Equal values may be shown once. Inconclusive results are not listed. Entries that show only a call come without a potency. Some structures have more than one record in an assay (separate samples or runs), and their calls can disagree. The source made the active and inactive calls. Calls come from the whole dose curve; as a rule, active = well fitted cell-killing curve with a large enough effect in the repeat runs; inconclusive = weak or mixed curves, or effect the other way; inactive = no such curve, though single readings can be large or run the other way.

experiment: qHTS assay to identify small molecule agonists of the vitamin D receptor (VDR) signaling pathway - cell viability counter screen (AID 743224); settings: VDR-bla HEK293T viability, CellTiter-Glo luminescence, 16 h; series mostly up to 62.6 µM; note: nearly all actives have a fitted effect of over 50% in size
Outline: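 Viability is measured in the same wells as the VDR-bla reporter assay: after 16 h compound treatment and 2 h substrate loading, CellTiter-Glo is added and luminescence read 30 min later.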
Potency is the fitted concentration of half-maximal effect.

SMILES | Potency
NNc1ccccc1 | inactive
CN(C)NC(=O)CCC(=O)O | inactive
CC(=O)C1CCOC1=O (stereo not given) | inactive
CN(C)C(=O)C(c1ccccc1)c1ccccc1 | inactive
CN1C(=O)CCS(=O)(=O)C1c1ccc(Cl)cc1 (stereo not given) | inactive
Cc1ccc(O)c(C)c1 | inactive
O=C(O)C1C(C(=O)O)C2(Cl)C(Cl)=C(Cl)C1(Cl)C2(Cl)Cl (stereo not given) | inactive
Nc1ccc([As](=O)(O)O)cc1 | inactive
CNC(=O)Oc1cccc2ccccc12 | inactive
O=[N+]([O-])c1ccc(Cl)c(Cl)c1 | inactive
CNC(=O)O/N=C/C(C)(C)S(C)(=O)=O | inactive
CCCCC(CC)C(=O)Cl (stereo not given) | inactive
CCNc1nc(Cl)nc(NC(C)C)n1 | inactive
C=C(C)C(=O)OCC(CC)CCCC (stereo not given) | inactive
Cc1ccc(N)cc1 | inactive
Cc1cc(Cl)ccc1OC(C)C(=O)O (stereo not given) | inactive
Cc1cccc(N)c1C | inactive
CCOP(=S)(OCC)Oc1cc(C)nc(C(C)C)n1 | inactive and 24.5 µM (active)
OCC(O)CCl (stereo not given) | inactive
Oc1c(Br)cc(Br)cc1Br | inactive
Cc1cccc(C)c1N | inactive
O=C(O)C(Br)Br | inactive
Cc1ccccc1N | inactive
CN(C)C(=O)Cl | inactive
COC(C)(C)CCCC(C)C/C=C/C(C)=C/C(=O)OC(C)C (stereo not given) | inactive
Cc1cccc(C)c1NC(=O)CN1CCCC1=O | inactive
Oc1ccc(Cl)cc1 | inactive
CC(C)(C)C(=O)CCl | inactive
Nc1cc(Cl)cc(Cl)c1 | inactive
CSc1nnc(C(C)(C)C)c(=O)n1N | inactive
